Among the data in PubChem BioAssay (NCI) are growth values, retold here.

Molecules are shown by their SMILES. Compounds without any hit were thinned out: in the full panel of roughly 83,000, 20% have a hit.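 A percent growth of 40 corresponds to 60% growth inhibition; 0 means no net growth; -100 means all cells died. Active threshold: below 10.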 Values without a mark were called inactive. The source made the active and inactive calls.

Some test systems named below: T-47D breast; BT-549 breast; MDA-MB-435 melanoma; SW-620 colon; MCF7 breast; HCT-116 colon; KM12 colon; HCC-2998 colon.
Holding throughout (assay): NCI-60 one-dose screen, 48 h (100 = growth as untreated, 0 = no growth, -100 = all killed)
Holding throughout (conditions): 10 µM unless noted

On to `Cc1ccc(C(=NN=C(N)N)c2ccc(C)cc2)cc1`, for which the growth with T-47D breast is 20.3%; in the assay with BT-549 breast it was -24.8% (active); with MDA-MB-435 melanoma, -39% (active); with SW-620 colon it was 28.4%; in the assay with MCF7 breast, 2.04% (active); in the assay with HCT-116 colon, 2.81% (active). The growth in the assay on KM12 colon is 1.93% (active).
For `COc1ccc(-c2c(N)n[nH]c2-c2ccc(Cl)cc2O)cc1OC`, the growth is 91.2% in the assay on T-47D breast; 105% in the assay on BT-549 breast; 69.7% in the assay on MDA-MB-435 melanoma; 102% in the assay on SW-620 colon; 86% in the assay on MCF7 breast; 90.1% in the assay with HCT-116 colon. For the same compound, the growth with KM12 colon is 83%.
In the case of `Cc1cc(NCCCCNc2ccnc3cc(Cl)ccc23)nc(Nc2ccc(C(=O)N3CCCC3)cc2)n1`, the growth in the assay on T-47D breast is -31.2% (active); in the assay on BT-549 breast, 93.2%; in the assay on MDA-MB-435 melanoma, -45% (active); in the assay with SW-620 colon it was -11.8% (active); with HCT-116 colon, 2.57% (active); with HCC-2998 colon, 8.57% (active). In addition, in the assay with KM12 colon, the growth is 55.7%.
With `O=C1/C(=C/c2ccc(F)cc2)C=C(c2ccccc2)N1CCc1ccccc1`, the growth in the assay on T-47D breast was 52.1%; in the assay on BT-549 breast it was 79.3%; in the assay with MDA-MB-435 melanoma, 65.4%; in the assay on SW-620 colon, 70%; in the assay on HCT-116 colon it was 29.4%; in the assay with HCC-2998 colon it was 85%. For the same compound, the growth in the assay with KM12 colon is 62.2%.
On to `CCCc1cc2c(=O)c(C(=O)OC)c[nH]c2cc1N(CC)CC`, for which the growth was 94.4% with T-47D breast; 93.5% with BT-549 breast; 109% in the assay on MDA-MB-435 melanoma; 114% in the assay on SW-620 colon; 96.3% in the assay on HCT-116 colon; 104% in the assay on HCC-2998 colon. For the same compound, the growth in the assay with KM12 colon was 105%.
Take `COC(=O)[C@]12CC[C@@H](C)[C@H](C)[C@@H]1C1=CC[C@@H]3[C@@]4(C)C(C=O)=C[C@@](C)(COC(C)=O)[C@@H]4C(=O)C[C@@]3(C)[C@]1(C)CC2`: the growth with T-47D breast is 39%; in the assay on BT-549 breast, 32.4%; in the assay with MDA-MB-435 melanoma, 50.5%; in the assay on SW-620 colon it was 29.1%; in the assay on HCT-116 colon, 5.18% (active); in the assay on HCC-2998 colon, 40%. Moreover, the growth with KM12 colon was 28.4%.
As for `C#CCOc1nc(C)cc(C)c1C#N`, the growth with T-47D breast is 96.2%; with BT-549 breast, 106%; in the assay with MDA-MB-435 melanoma it was 99.9%; in the assay with SW-620 colon, 96.5%; in the assay with HCT-116 colon, 99.4%; in the assay on HCC-2998 colon, 103%. Further, the growth in the assay on KM12 colon is 102%.
Turning to `CCN(CCNc1ccc(C)c2sc3ccccc3c(=O)c12)CC(C)(C)O`, the growth was 80.7% in the assay with T-47D breast; 93.4% in the assay on BT-549 breast; 79% with MDA-MB-435 melanoma; 73.6% with SW-620 colon; 81.8% in the assay on MCF7 breast; 60% in the assay on HCT-116 colon. For the same compound, the growth in the assay with KM12 colon was 48.3%.
Regarding `Cc1ccc(/C=C2\C(=O)N(C)c3ccc(S(=O)(=O)Nc4ccc(C(C)(C)C)cc4)cc32)s1`, the growth with T-47D breast is 55%; with BT-549 breast it was 87.4%; in the assay with MDA-MB-435 melanoma, 69.1%; with SW-620 colon, 50.4%; in the assay on HCT-116 colon, 37.2%; in the assay with HCC-2998 colon it was 85%. Also, the growth with KM12 colon is 59.9%.
For the compound `COc1ccc2c(c1)O/C(=C\c1cccc(OCC(=O)Nc3nc4ccccc4s3)c1)C2=O`, the growth in the assay with T-47D breast is 62.1%; in the assay with BT-549 breast, -51.7% (active); with MDA-MB-435 melanoma it was 96.5%; with SW-620 colon, 79%; in the assay with MCF7 breast, 73.7%; in the assay with HCT-116 colon, 76.5%. Moreover, in the assay on KM12 colon, the growth is 88.2%.
Turning to `COc1ccc2c(c1)CCCN2c1c2ccccc2nc2ccccc12`, the growth was 51.1% in the assay on T-47D breast; 7.21% (active) in the assay with BT-549 breast; -17.9% (active) with MDA-MB-435 melanoma; 24.7% with SW-620 colon; 6.8% (active) with HCT-116 colon; -9.75% (active) in the assay with HCC-2998 colon. Moreover, the growth with KM12 colon was 5.15% (active).
Turning to `CC(C)C(NC(=O)C1(NC(=O)OCc2ccccc2)CCCC1)C(=O)O` (stereo unspecified), the growth in the assay with T-47D breast is 103%; with BT-549 breast, 83.7%; with MDA-MB-435 melanoma it was 109%; in the assay with SW-620 colon it was 96.9%; in the assay with MCF7 breast it was 105%; with HCT-116 colon it was 97.6%. Also, in the assay on KM12 colon, the growth was 111%.
With `NC(N)=NN=C(c1ccccc1)c1ccccc1`, the growth was 12.2% with T-47D breast; 44.1% with BT-549 breast; -23.8% (active) in the assay with MDA-MB-435 melanoma; 28.1% in the assay on SW-620 colon; 16.3% with MCF7 breast; 29% with HCT-116 colon. For the same compound, the growth in the assay with KM12 colon is 32.5%.
In the case of `CCCCCCCCCCN(CCCCCCCCCC)CC(=O)c1ccc2cc(Br)c3ccccc3c2c1`, the growth is 72.1% in the assay with T-47D breast; 72% in the assay with BT-549 breast; 33.3% in the assay on MDA-MB-435 melanoma; -94.2% (active) in the assay on SW-620 colon; 99% with MCF7 breast; -22.8% (active) with HCT-116 colon. The growth in the assay with KM12 colon is -13.9% (active).
As to `COc1ccc2c(c1)O/C(=C\c1cccc(OCC(=O)Nc3nc(C)c(C)s3)c1)C2=O`, the growth with T-47D breast was 75.7%; in the assay on BT-549 breast, -81.9% (active); in the assay on MDA-MB-435 melanoma, 80%; in the assay on SW-620 colon, -39% (active); in the assay on MCF7 breast it was 93.8%; with HCT-116 colon, 66.6%. Further, the growth in the assay on KM12 colon is 1.92% (active).
Take `Cc1cccc(Cc2cnc(NC(=O)/C=C/c3ccco3)s2)c1`: the growth in the assay with T-47D breast was 37.2%; with BT-549 breast, 25.8%; with MDA-MB-435 melanoma, -30.7% (active); with SW-620 colon, 24.9%; in the assay on HCT-116 colon, 18.1%; in the assay with HCC-2998 colon, 6.44% (active). The growth in the assay with KM12 colon was 13.3%.
Regarding `Cc1cc[c-]cc1.Fc1c[c-]c(-c2ccccn2)c(F)c1.[Pt+2].c1ccc(P(C[PH+](c2ccccc2)c2ccccc2)c2ccccc2)cc1`, the growth in the assay on T-47D breast is 8.85% (active); in the assay with BT-549 breast it was 20.6%; in the assay on MDA-MB-435 melanoma, 8.28% (active); in the assay with SW-620 colon, 14.6%; in the assay with HCT-116 colon, 9.8% (active); in the assay on HCC-2998 colon, 33.1%. Further, in the assay on KM12 colon, the growth is 18%.
As for `Cc1ccc(Cl)cc1NC(=O)c1cc2ccccc2cc1O`, the growth in the assay with T-47D breast is -12.1% (active); in the assay with BT-549 breast, -15.6% (active); with MDA-MB-435 melanoma, -7.31% (active); in the assay on SW-620 colon it was -1.12% (active); in the assay on MCF7 breast it was -21.5% (active); in the assay with HCT-116 colon, -10.7% (active). The growth in the assay with KM12 colon is -29.4% (active).
